Screens from PubChem.
APEX1 inh: qHTS Assay for Inhibitors of the Human Apurinic/apyrimidinic Endonuclease 1 (APE1); DNA repair nuclease/redox regulator APEX1 (Homo sapiens), P27695; AID 2517, 2012; recombinant APE1, TAMRA/BHQ-2 abasic DNA cleavage fluorescence; 350,000 tested, 0.35% active; Potency, µM (highest dose often 65.8 µM), for the others: top-dose activity change, negative = inhibition, usual class: inhibitors;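 note: plate controls were vehicle for no effect and reference inhibitor for full effect; nearly all actives have a fitted effect of over 55% in size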
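Quantitative HTS: incision of a TAMRA/BHQ-2 double-stranded substrate bearing a tetrahydrofuran abasic site by 0.75 nM APE1 raises fluorescence. Substrate 50 nM final, added after 15 min compound preincubation at room temperature; progress as third-minus-first kinetic read difference.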
L3MBTL1 inh: qHTS Assay for the Inhibitors of L3MBTL1 | Lethal(3)malignant brain tumor-like protein 1 (Homo sapiens), Q9Y468 | AlphaScreen L3MBTL1–H3K9me1 peptide binding | Potency, µM (titrated, usually from 57.1 µM), inactives show at the top dose activity, negative = inhibition, hits mostly inhibitors | 230,000 tested, 0.66% active; note: nearly all actives have a fitted effect of over 60% in size
Target sequence (Q9Y468 whole entry, looked up): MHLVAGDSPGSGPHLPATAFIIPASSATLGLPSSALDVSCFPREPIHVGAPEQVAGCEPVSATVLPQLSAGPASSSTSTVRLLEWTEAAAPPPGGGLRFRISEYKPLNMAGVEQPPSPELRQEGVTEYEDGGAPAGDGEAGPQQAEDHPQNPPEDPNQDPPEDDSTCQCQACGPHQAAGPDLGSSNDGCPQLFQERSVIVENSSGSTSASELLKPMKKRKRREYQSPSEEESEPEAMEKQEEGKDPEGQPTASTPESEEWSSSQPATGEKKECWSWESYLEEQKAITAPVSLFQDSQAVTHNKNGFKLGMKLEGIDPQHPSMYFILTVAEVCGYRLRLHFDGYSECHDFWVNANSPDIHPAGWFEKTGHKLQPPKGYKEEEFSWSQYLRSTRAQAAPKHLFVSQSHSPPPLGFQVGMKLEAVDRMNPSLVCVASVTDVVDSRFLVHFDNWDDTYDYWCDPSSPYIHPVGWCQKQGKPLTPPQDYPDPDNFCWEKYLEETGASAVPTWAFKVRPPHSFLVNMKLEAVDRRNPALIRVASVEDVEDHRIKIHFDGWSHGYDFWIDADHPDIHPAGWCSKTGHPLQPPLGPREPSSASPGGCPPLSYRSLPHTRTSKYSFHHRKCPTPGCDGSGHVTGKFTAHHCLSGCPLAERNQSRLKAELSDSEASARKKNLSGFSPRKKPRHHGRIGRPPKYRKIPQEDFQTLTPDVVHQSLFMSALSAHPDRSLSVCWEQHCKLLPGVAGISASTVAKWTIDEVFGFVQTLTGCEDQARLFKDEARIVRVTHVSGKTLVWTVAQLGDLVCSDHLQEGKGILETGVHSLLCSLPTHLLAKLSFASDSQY
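L3MBTL1 (50 nM) pre-complexed 30 min with biotinylated H3(1-15)K9me1 peptide (75 nM), then compounds added for 30 min at room temperature; AlphaScreen streptavidin donor/nickel chelate acceptor beads (10 ug/mL final) read after 30 min dark incubation.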
KDM4E inh: qHTS Assay for Inhibitors of Human Jumonji Domain Containing 2E (JMJD2E) | Potency, µM (titrated, usually from 57.1 µM), for the others: at the highest dose activity change, negative = inhibition, hits mostly inhibitors | JMJD2E catalytic domain, FDH-coupled NADH fluorescence (FDH is formaldehyde dehydrogenase) | 230,000 tested, 1.6% active | AID 2147, 2009; active = well fitted inhibition curve with a large enough effect, not every such curve was filed as active; inconclusive = small, poorly fitted or top-dose-only effect, or another doubt; inactive = no such curve, though single readings can be large or run the other way;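 note: 0% = wells with enzyme and -100% = buffer wells without enzyme; nearly all actives have a fitted effect of over 50% in size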
BLM inh: qHTS Assay for Inhibitors of Bloom's syndrome helicase (BLM); recombinant BLM DNA unwinding, fluorescence dequenching; Potency, µM (titrated, usually from 56.1 µM), for the others: top-dose activity change, negative = inhibition, hits mostly inhibitors; 350,000 tested, 0.2% active; AID 2528, 2010;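 note: plate controls were vehicle for no effect and no enzyme for full effect; nearly all actives have a fitted effect of over 35% in size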
GCN5L2 inh: qHTS Assay for Inhibitors of GCN5L2 | Histone acetyltransferase KAT2A (Homo sapiens), Q92830 | GCN5L2 HAT assay, ThioGlo1 CoA-SH fluorescence | Potency, µM (titrated, usually from 58.9 µM), inactives show at the top dose activity change, negative = inhibition, actives largely listed as inhibitors | 390,000 tested, 0.21% active | AID 504327, 2011
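Enzyme at 20nM final was mixed with library compounds for 15 min at room temperature. Peptide H3(1-25) at 75uM, acetyl-CoA at 70uM and ThioGlo1 at 50uM were then added. Plates were read immediately and after 20 min (Ex340nm/Em540nm).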
RECQ1 inh: qHTS Assay for Inhibitors of RecQ-Like Dna Helicase 1 (RECQ1) | AID 2549, 2010 | ATP-dependent DNA helicase Q1 (Homo sapiens), P46063 | 240,000 tested, 0.54% active | Potency, µM (series often up to 57.3 µM), without a hit: at the highest dose activity, negative = inhibition, hits mostly inhibitors | RECQ1 DNA unwinding, red fluorescence kinetic read;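 note: plate controls were vehicle for no effect and no enzyme for full effect; nearly all actives have a fitted effect of over 30% in size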
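50 nM RECQ1T1 preincubated 15 min with compound in Tris pH 8.0 buffer with MgCl2, DTT, Tween-20 and 2.5 ug/ml poly(dI-dC); started with 200 nM TAMRA/BHQ-2 forked duplex and 2 mM ATP. Unwinding read as fluorescence (525/598 nm), two reads 2 h apart.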
* hit, by the source's call; i = inactive; ? = inconclusive; nt = no result given; [ ] = remark or other dose. Shown is part of a subset that was picked to be rich in hits. Unless noted, calls come from the whole dose curve; as a rule, active = well fitted curve in the direction sought with a large enough effect; inconclusive = small, poorly fitted or top-dose-only effect, or another doubt; inactive = no such curve, though single readings can be large; an effect the other way counts as inactive or inconclusive. Unless noted, % is set by controls: 0 for no effect and ±100 for the full control effect; potency is the fitted concentration of half-maximal effect.

SMILES | APEX1 inh | L3MBTL1 inh | KDM4E inh | BLM inh | GCN5L2 inh | RECQ1 inh
COc1ccc(-c2cc3ccc(O)c(CN4CCC(C)CC4)c3oc2=O)cc1 | nt | nt | nt | -2% | 28µM* | nt
O=C(O)CC(CNS(=O)(=O)c1ccccc1)c1ccccc1 (centres undefined) | -1% | 18% | -9% | -2% | -14% | -4%
CCCCC(=O)Nc1ccc(C(=O)NNC(=O)CCc2ccccc2)cc1 | -4% | -10% | -3% | -9% | 23% | -22%
O=C(CN1C(=O)c2ccc(Br)cc2C1=O)NCC1CCCO1 (centres undefined) | 15% | nt | nt | -2% | -1% | nt
COc1cc([N+](=O)[O-])cc(/C=N/NC(=O)Cn2nccc2C)c1O | -3% | nt | 13µM* | 1% | -1% | 4%
COc1ccccc1NCCC(=O)O | 4% | nt | 6% | 0% | -8% | i
CC(=O)OC[C@]12CC[C@H]3[C@@](C)(CC[C@H]4C(C)(C)CCC[C@]34C)[C@@H]1C[C@H](C1=CC(=O)O[C@H]1OC(C)=O)O2 | 9.5µM* | -8% | nt | nt | -30% | nt
COc1cccc(/C=N/NC(=S)NC2CC3CC2C2C=CCC32)c1O (centres undefined) | 2% | 1% | -6% | -4% | -2% | 12%
COc1cccc(/C=N/NC(=O)c2cc(-c3ccccn3)nc3ccccc23)c1O | 0% | -27% | nt | nt | -6% | nt
C=C(C)CC1(c2ccccc2)Oc2ccccc2-c2nc3cc(Cl)c(Cl)cc3nc21 (centres undefined) | -4%[12.4 µM] | nt | nt | 5%[12.4 µM] | nt | 9%[11.5 µM]
O=C(CSc1nc2ccccc2s1)N1N=C(c2cccs2)CC1c1ccc(F)cc1 (centres undefined) | -6% | -4% | ? | -5% | -11% | -24%
COc1cc(C2CC(=O)N3CN(c4ccccc4C)CSC3=C2C#N)cc(OC)c1OC (centres undefined) | 16% | -11% | 11µM* | -11% | ? | -4%
Cc1ccc(N=c2ssnc2Cl)cc1 | 2% | -4% | 11µM* | -2% | 20µM* | -5%
COc1cccc(/C=N/NC(=O)c2ccc([N+](=O)[O-])cc2Cl)c1O | -3% | -9% | 14µM* | -2% | -10% | -10%
O=c1oc2c(CN3CCCC3)c(O)ccc2cc1-c1ccccc1 | nt | nt | nt | -3% | 18µM* | nt
COc1ccc(S(=O)(=O)Nc2cc(Sc3ncn[nH]3)c(O)c3ccccc23)cc1 | ? | nt | ? | ? | ? | -7%
COc1cc(OC)c(C2CC(=O)N3CN(c4ccccc4)CSC3=C2C#N)cc1OC (centres undefined) | -6% | -7% | ? | -5% | ? | 8%
O=C(NC(Cc1ccccc1)C(=O)O)/C(=C\c1cccc([N+](=O)[O-])c1)NC(=O)c1ccco1 (centres undefined) | 38% | nt | nt | -1% | ? | nt
Cn1ncc([N+](=O)[O-])c1C(=O)Nc1ccc(-c2nc3ccccc3[nH]2)cc1 | -3% | 2% | 8% | -6% | -13% | ?
O=C1CC(C(=O)O)(c2ccccc2)c2cccc(F)c21 (centres undefined) | -8% | nt | nt | -3% | 1% | nt
O=C(CCS(=O)(=O)c1ccc(Br)cc1)Nc1ccc(F)cc1F | nt | nt | nt | 2% | -5% | nt
N#CC1=C(N)SC(N)=C(C#N)C1c1ccoc1 | ? | 5µM* | ? | ? | ? | -14%
COc1cccc(NC(=O)C(=O)NCCc2csc(-c3ccc(C)cc3)n2)c1 | nt | nt | nt | 2% | 2% | nt
COc1ccc(C(=O)c2cc([N+](=O)[O-])ccc2N2CCN(C)CC2)cc1 | 9% | -10% | 1µM* | 2% | -13% | i
COc1ccc2ccc3c(c2c1)N=CC1(O3)N(C)c2ccccc2C1(C)C (centres undefined) | -7% | 32µM* | 14µM* | -8% | -29% | ?
SMILES | APEX1 inh | L3MBTL1 inh | KDM4E inh | BLM inh | GCN5L2 inh | RECQ1 inh
O=C1OC2(c3ccccc31)c1cc(I)c(O)c(I)c1Oc1c2cc(I)c(O)c1I | 27µM* | 3.2µM* | nt | 22µM* | 8.9µM* | 28µM*
C=CCSc1nnc(-c2nnc(SCC=C)n2-c2ccccc2)n1-c1ccccc1 | 1% | -4% | 3% | 0% | 32µM* | 4%
COc1ccc2c(c1)CCc1c(C(=O)Nc3c(C)nn(Cc4ccccc4C)c3C)noc1-2 | nt | nt | nt | -15% | -4% | nt
O=[N+]([O-])c1ccc(O)c2ncccc12 | 11% | ? | ? | -10% | 5% | -5%
CC(=O)C1=C(c2ccccc2)NC(=O)NC1c1ccc(O)c(O)c1 (centres undefined) | 40µM* | ? | ? | -8% | -4% | -3%
CCN(CC)CCNC(=O)c1cc(-c2ccc(Br)s2)nc2ccccc12 | 6% | nt | nt | 12% | -3% | nt
CN1CCN(c2ncncc2-c2cccnc2)CC1 | 1% | nt | nt | -17% | 0.89µM* | 2%
O=C(O)c1cccc(-c2ccc(/C=N/Nc3nn[nH]n3)o2)c1 | -17% | 20µM* | ? | 6% | -10% | 1%
Cc1onc(NC(=O)NC(=O)c2c(Cl)cccc2Cl)c1Br | 1% | nt | nt | -5% | -6% | nt
C#CCOCCOCCOCCNc1nc(N2CCN(C(=O)[C@H](CCCCN)n3cc(C(N)CO)nn3)CC2)nc(N2CCN(C(=O)[C@H](CCC(=O)O)n3cc(C(N)CC(C)C)nn3)CC2)n1 (some centres undefined) | 8% | nt | 20µM* | -2% | -14% | -5%
CNC(=O)NC(=O)COC(=O)c1ccc(-n2c(C)ccc2C)cc1 | 14% | ? | 13µM* | 2% | -6% | -1%
O=C(COC(=O)c1ccc(Cl)c(S(=O)(=O)N2CCCC2)c1)NCc1ccccc1 | 7.5µM* | -13% | nt | nt | -6% | nt
Oc1ccc(-c2csc(-c3cccnc3)n2)cc1O | 16µM* | nt | 14µM* | -14% | -15% | -28%
Cc1cc(C)c(S(=O)(=O)/N=C2\C=C(Nc3ccc(C(=O)O)cc3)C(=O)c3ccccc32)c(C)c1 | -22% | nt | nt | ? | -20% | nt
O=C1COc2ccc(C(=O)COC(=O)/C=C/c3ccc(Br)o3)cc2N1 | ? | 3.5µM* | nt | nt | -23% | nt
Oc1ccc(CNc2ccc(F)cc2)c2cccnc12 | 18% | 32µM* | 7.9µM* | -7% | -1% | ?
Cc1ccc(-c2cc(C(=O)N3CCOCC3)c3ccccc3n2)o1 | 10% | 4% | nt | nt | 22µM* | nt
C[C@@H](C(=O)Nc1ccc2ccccc2c1)[C@@H]1C[C@@]1(C)[C@@H](NS(=O)(=O)c1ccc2ccccc2c1)c1ccccc1 | ? | nt | 14µM* | -9% | nt | -4%
CC12CCC(C[N+](C)(CCC[N+](C)(C)C)C1)C2(C)C (centres undefined) | nt | nt | nt | -13% | 22µM* | nt
